From PubChem
IL1B secr inh – blocks inflammasome-driven IL-1 beta release | THP-1 LPS/ATP IL-1B secretion, AlphaLISA, 16 h; hits give low values | activity change, % at 57.5 µM | hit rate 4.7% among 360,000 | AID 743279; in the data active means activity change below about -50%; inconclusive means mostly about -30% to -49%; further: on the % scale 0 is the no-effect control and ±100 the full control effect
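THP-1 cells pretreated 1 hr with compounds (up to 57.5 uM final), then stimulated with LPS (250 ng/mL final) plus ATP (1.25 mM final); secreted IL-1B measured by AlphaLISA after 16 hr, decreased signal indicating inhibition.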
TDP1 cell noCPT – qHTS for Inhibitors of human tyrosyl-DNA phosphodiesterase 1 (TDP1): qHTS in cells in absence of CPT; hit rate 15% among 420,000; DT40 Tdp1-/- hTDP1 cells, no CPT, ATP luminescence, 48 h; Potency, µM (series often up to 46.2 µM), without a hit: at the highest dose activity change, negative = growth inhibition, actives largely listed as inhibitors; further: potency means the concentration at half of the fitted maximal effect; on the % scale 0 is the no-effect control and ±100 the full control effect; nearly all actives have a fitted effect of over 55% in size
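Chicken DT40 Tdp1-/- cells stably complemented with human TDP1 were seeded at 400 cells/well with DMSO in place of 20 nM camptothecin. After compound pinning, cells grew at least 48 hr at 37 °C; viability read by CellTiter-Glo luminescence.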
HepG2 tox – HepG2 cytotoxicity, counter-screen for TGF-b inhibitors. HepG2 CAGA-GFP viability, ATP luminescence, 18 h. Potency, µM (doses to about 46.1 µM), for the others: at the top dose activity change, negative = cytotoxicity, most hits filed as cytotoxic. hit rate 0.76% among 410,000; further: potency means the concentration at half of the fitted maximal effect
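HepG2 CAGA-GFP cells (1000/well, DMEM with 1% FBS) received compound, then TGF-beta at 500 pg/mL final, and were incubated 18 hours at 37 degrees C. Viability was read by CellTiter-Glo luminescence. Media-only wells were set as complete cell-killing and DMSO as no toxicity.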
DT40 TDP1 CPT – DT40-hTDP1 cell growth loss with CPT. hit rate 12% among 420,000. Potency, µM (top dose mostly 46.2 µM), for inactives: at the highest dose activity change, negative = growth inhibition, hits mostly inhibitors. AID 686979. chicken DT40 Tdp1-/-;hTDP1 cells + 20 nM CPT, ATP luminescence, 48 h; further: potency means the concentration at half of the fitted maximal effect; on the % scale 0 is the no-effect control and ±100 the full control effect; nearly all actives have a fitted effect of over 55% in size
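Chicken DT40 Tdp1-/- cells complemented with human TDP1, 400 cells/well, exposed to compounds plus 20 nM camptothecin for at least 48 h at 37 C; viability read as ATP content by CellTiter-Glo luminescence.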
TDP1 block – inhibitors of human tyrosyl-DNA phosphodiesterase TDP1; recombinant TDP1, AlphaScreen DNA substrate cleavage; Potency, µM (doses to about 130 µM), for the others: at the highest dose activity change, negative = inhibition, usual class: inhibitors; hit rate 0.28% among 350,000; AID 485290; further: potency means the concentration at half of the fitted maximal effect; on the % scale 0 is the no-effect control and ±100 the full control effect; nearly all actives have a fitted effect of over 40% in size
Target sequence (Q9NUW8 whole entry, looked up): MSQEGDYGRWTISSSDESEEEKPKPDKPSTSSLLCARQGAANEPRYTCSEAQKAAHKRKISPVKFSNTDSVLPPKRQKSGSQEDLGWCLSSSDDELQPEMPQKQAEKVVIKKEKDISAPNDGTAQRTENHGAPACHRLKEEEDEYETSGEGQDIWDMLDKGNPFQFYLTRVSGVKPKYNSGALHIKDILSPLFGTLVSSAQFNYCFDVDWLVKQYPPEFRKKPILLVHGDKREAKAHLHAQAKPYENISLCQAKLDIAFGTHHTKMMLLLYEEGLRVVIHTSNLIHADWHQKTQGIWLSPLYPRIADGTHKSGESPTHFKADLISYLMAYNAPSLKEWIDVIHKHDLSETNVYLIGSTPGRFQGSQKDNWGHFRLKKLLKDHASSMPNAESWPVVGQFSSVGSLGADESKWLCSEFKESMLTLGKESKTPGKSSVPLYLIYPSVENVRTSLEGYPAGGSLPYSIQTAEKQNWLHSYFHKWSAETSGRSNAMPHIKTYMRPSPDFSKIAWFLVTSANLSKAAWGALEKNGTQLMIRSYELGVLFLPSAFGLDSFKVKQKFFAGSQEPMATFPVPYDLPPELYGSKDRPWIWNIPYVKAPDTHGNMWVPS
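Here, a 5' biotin and 3' phosphotyrosine-FITC DNA oligonucleotide reports Tdp1 activity: intact substrate bridges AlphaScreen beads, while cleavage leaves a 3' phosphate and drops signal. All incubations at room temperature.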
TGFb inhibitor – TGF-b pathway inhibition. HepG2 CAGA-GFP TGF-b/SMAD3 reporter, GFP fluorescence, 18 h; TGF-beta stimulated, 500 pg/mL final. Potency, µM (top dose mostly 46.1 µM), for the others: at the highest dose activity, negative = inhibition, usual class: inhibitors. hit rate 1.2% among 410,000; further: potency means the concentration at half of the fitted maximal effect; on the % scale 0 is the no-effect control and ±100 the full control effect; nearly all actives have a fitted effect of over 65% in size
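Smad-responsive CAGA-GFP expression was quantified in HEPG2 cells exposed to compounds and 500 pg/mL final TGF-beta for 18 h at 37 degrees C; unstimulated wells defined full inhibition.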
* = called active by the depositor; ? = inconclusive; · = not tested or not shown; [ ] = remark or other dose. An excerpt weighted towards active compounds, which were near 18% of everything screened. Unless noted, the call rests on the fitted dose curve; in most records, active means well fitted curve in the direction sought with a large enough effect; inconclusive means small, poorly fitted or top-dose-only effect, or another doubt; inactive means no such curve, though single readings can be large; an effect the other way counts as inactive or inconclusive.

SMILES	IL1B secr inh	TDP1 cell noCPT	HepG2 tox	DT40 TDP1 CPT	TDP1 block	TGFb inhibitor
COc1ccc(C/C(C)=N/NC(=S)Nc2ccccc2)cc1	-7	?	3%	?	5%	?
CCc1cccc(C)c1NC(=S)NCCc1c(C)[nH]c2ccc(C)cc12	53	21µM*	11µM*	10µM*	11%	13µM*
CCCOC1(NC(=O)c2ccccc2)C(C)=CC(=O)C=C1C	20	?	6%	23µM*	-1%	4%
Cc1cccc(N2CC(C)Cn3c2nc2c3c(=O)n(CC(=O)O)c(=O)n2C)c1 (configuration not stated)	·	12%	-9%	-8%	7%	0%
CN(CC(=O)Nc1ccc(Cl)c(C(F)(F)F)c1)C(=O)c1cccc2cccnc12	-26	23µM*	-15%	?	0%	?
C/C(=N/NC(=O)CSCc1ccc(Cl)cc1)c1cccc(NC(=O)c2ccccc2)c1	5	-10%	7%	-21%	8%	-4%
N#Cc1c(-c2ccccc2)c(-c2ccccc2)nn(CC(=O)NNC(=O)Nc2ccc(Cl)c(Cl)c2)c1=O	8	?	-109%	?	8%	?
O=C(Nc1ccccc1Cl)c1cc2ccccc2o/c1=N\O	4	10µM*	11%	?	·	8%
CN1C(=O)C2(OCC(CO)([N+](=O)[O-])CO2)c2ccccc21 (configuration not stated)	-11	1%	-30%	-5%	·	-6%
N=C(C[C@@H](O)COc1ccccc1-c1ccccc1)N1CCCCC1	·	3.8µM*	·	3µM*	12%[56.1 µM]	·
CC(=O)N1N=C(c2ccco2)CC1c1ccc(C)cc1 (configuration not stated)	5	?	1%	9%	3%	1%
Cc1cc(C)nc(-c2cccc3c2OC(CNC(=O)C2CCOC2)C3)n1 (configuration not stated)	·	-13%	·	1%	·	·
Cc1cccc(Cn2c(C(C)(C)C)cc3cccnc32)c1	-23	21µM*	-37%	?	6%	?
COc1cc(NC(=O)CC2C(=O)N(c3ccccc3)C(=O)N2Cc2ccc(F)cc2)cc(OC)c1 (configuration not stated)	·	15µM*	-19%	13µM*	-3%	-6%
O=C(C[n+]1cc(Br)cc2ccccc21)c1ccc(O)c(O)c1	·	?	-29%	?	·	-8%
CCc1ccc(NC(=O)Cn2cnc3sc(C)c(S(=O)(=O)N4CCC(C)CC4)c3c2=O)cc1	·	-27%	-4%	-6%	3%	-3%
CCOc1ccccc1OCCCOc1ccc([N+](=O)[O-])cc1Cl	-23	23µM*	-40%	-74%	12%	?
COCCCNC(=S)N1CCC(C(=O)c2ccc(Cl)cc2)CC1	-12	-69%	-12%	-65%	·	-21%
CCN(CC)S(=O)(=O)c1ccc(C(=O)NCCN2C(=O)S/C(=C\c3cccnc3)C2=O)cc1	15	18µM*	-12%	?	1%	-7%
COC(=O)c1c(NC(=O)CCCOc2cccc(C)c2)sc2c1C(C(=O)OC)CC2 (configuration not stated)	·	15µM*	-8%	16µM*	-6%[12.3 µM]	?
